An excerpt weighted towards active compounds, which were near 1.1% of everything screened.
HTR5A inv ag = HTR5A inverse agonists in luminescence cell assay, primary screen, counter-screen for OPRM1-OPRD1 heterodimer inverse agonist project, full-deck HTS; 5-hydroxytryptamine receptor 5A (Homo sapiens), P47898; HTR5A cell line, inverse agonism; inhibition, % at 9.3 µM; hit rate 0.083% among 340,000; AID 504634, 2011; in the data active = inhibition mostly above about 23%, no sharp cut-off; inactive = mostly below about 18%
HTR5A ag ctr = HTR5A agonists in luminescence cell assay, primary screen, counter-screen for OPRM1-OPRD1 heterodimer agonist project, full-deck HTS | 5-hydroxytryptamine receptor 5A (Homo sapiens), P47898 | cell-based | activation, % at 9.3 µM | hit rate 0.61% among 340,000 | AID 504692, 2011; in the data active = activation mostly above about 9.5%, no sharp cut-off; inactive = mostly below about 7.6%
MOR-DOR ag-1 = agonists of OPRM1-OPRD1 heterodimerization, primary screen, cell-based, luminescence | Mu-type opioid receptor (Homo sapiens) + Delta-type opioid receptor (Homo sapiens), … | cells | activation, % at 9.3 µM | hit rate 0.3% among 340,000 | AID 504326, 2011
Target sequence (P35372 whole entry, looked up): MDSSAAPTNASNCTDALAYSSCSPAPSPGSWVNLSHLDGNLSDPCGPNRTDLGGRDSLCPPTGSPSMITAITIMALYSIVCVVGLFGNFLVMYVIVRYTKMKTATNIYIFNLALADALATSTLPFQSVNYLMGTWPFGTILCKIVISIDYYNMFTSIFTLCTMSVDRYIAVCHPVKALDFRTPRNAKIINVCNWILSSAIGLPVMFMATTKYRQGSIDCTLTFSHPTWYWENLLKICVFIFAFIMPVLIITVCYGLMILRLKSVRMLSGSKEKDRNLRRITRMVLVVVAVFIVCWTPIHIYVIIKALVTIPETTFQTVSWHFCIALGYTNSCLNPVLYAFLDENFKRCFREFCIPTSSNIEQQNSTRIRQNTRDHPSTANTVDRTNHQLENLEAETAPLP
Target sequence (P41143 whole entry, looked up): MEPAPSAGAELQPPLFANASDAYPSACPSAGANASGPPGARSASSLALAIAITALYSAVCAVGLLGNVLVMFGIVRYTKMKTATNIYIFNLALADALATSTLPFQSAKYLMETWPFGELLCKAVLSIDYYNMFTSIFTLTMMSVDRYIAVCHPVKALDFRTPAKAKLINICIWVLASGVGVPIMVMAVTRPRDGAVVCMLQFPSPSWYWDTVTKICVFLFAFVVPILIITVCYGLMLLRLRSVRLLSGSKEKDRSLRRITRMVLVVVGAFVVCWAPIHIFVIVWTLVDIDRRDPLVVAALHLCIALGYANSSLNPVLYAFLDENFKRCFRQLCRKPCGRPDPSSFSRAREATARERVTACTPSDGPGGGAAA
MOR-DOR inv ag = inverse agonists of MOR-DOR heterodimerization, primary screen, cell-based, luminescence | Mu-type opioid receptor (Homo sapiens) + Delta-type opioid receptor (Homo sapiens), … | cell-based MOR-DOR heterodimer luminescence, inverse agonism | inhibition, % at 9.3 µM | hit rate 0.21% among 340,000 | AID 504357, 2011; in the data active = inhibition above about 22%, passing the limit was not always enough
MOR-DOR ag-2 = OPRM1-OPRD1 heterodimerization promoters, counter-screen for HTR5A agonist project, cell-based, luminescence. activation, % at 9.3 µM. shares compounds with HTR5A ag ctr. U2OS counter-screen cells, complementation luminescence, 3 h. hit rate 13% among 800
HTR5A ag conf = HTR5A agonists, retest of hits, confirmation, cell-based, luminescence | shares compounds with HTR5A ag ctr | HTR5A agonist cell assay | activation, % at 9.3 µM | hit rate 17% among 800; in the data active = activation above about 17%
A number is an active result; – = inactive; · = no result given. Rule as the data show it, unless noted: active = activation above about 18%; inactive = the rest.

SMILES	HTR5A inv ag	HTR5A ag ctr	MOR-DOR ag-1	MOR-DOR inv ag	MOR-DOR ag-2	HTR5A ag conf
COc1cc2c(cc1NC(=O)CN1CCN(S(=O)(=O)c3ccc(C)cc3)CC1)oc1ccccc12	–	14.6	–	–	218.3	–
CN1C2CCC1CC(N(CCc1ccccc1)C(=O)c1ccc(Cl)cc1)C2 (stereo not given)	–	–	–	–	·	·
Cc1cc(C(F)F)nn1CC(=O)N1CCSCC1	–	16	–	–	–	–
COc1ccc2[nH]cc(CCNS(=O)(=O)Cc3ccccc3)c2c1	–	22	–	–	–	–
CC(C)C(OC(=O)CN1C(=O)c2ccccc2C1=O)C(=O)NC1CCCCC1 (stereo not given)	–	15	–	–	–	–
CC(C)N=c1scc(-c2cccs2)n1/N=C/c1ccc(O)c(O)c1O	–	14	–	–	20	–
CC1CC(C)CN(C(=O)CSc2nnc(N)s2)C1 (stereo not given)	–	–	–	–	·	·
Cc1cccc(NC(=O)N2CCC(NC(=O)C3CCCCC3)CC2)c1	–	17	–	–	–	–
COc1ccc2[nH]c(C)c(CCNC(=S)Nc3cccc(C)c3)c2c1	–	–	–	–	·	·
CCC(=O)c1ccccc1OCC(=O)Nc1c(C)cccc1C	–	16	–	–	–	–
O=C(NCCc1c[nH]c2ccccc12)C(=O)NCC1OCCN1S(=O)(=O)c1ccccc1 (stereo not given)	–	35.9	–	–	–	57.0
Cc1ccc(-c2cc(C(=O)Nc3ccc(S(=O)(=O)Nc4ncccn4)cc3)c3ccccc3n2)cc1	–	–	–	–	·	·
O=C1CC(c2ccccc2)Sc2ccccc2N1 (stereo not given)	–	17.0	–	–	–	–
COc1ccc2cc3cc(C(=O)Nc4ccc5c(c4)OCCO5)oc3nc2c1	–	25	–	–	–	–
NC(=S)NN=C1CCSCC1	–	–	–	–	·	·
O=C1NC(=NCc2ccccc2)NC1(c1ccccc1)c1ccccc1	–	–	–	–	·	·
CCCCOc1ccc(OCCNC(=O)C2CCCN2C(=O)Nc2ccccc2)cc1 (stereo not given)	–	17	–	–	–	–
CC(Cc1cccnc1)NC(=O)c1ccccc1OC1CCN(S(C)(=O)=O)CC1 (stereo not given)	–	–	–	–	·	·
COc1ccc(-c2cc(-c3c(O)c(OC)c4occc4c3OC)[nH]n2)cc1	–	15	–	–	–	–
O=c1c2c(n3nnnc3n1-c1ccccc1)-c1ccccc1CC21CCCC1	–	–	–	–	·	·
CCOc1ccc2noc3c2c1C(=O)c1ccccc1-3	–	–	–	–	·	·
O=C(Nc1ccc(F)c(F)c1)C1CCN(S(=O)(=O)c2cccs2)CC1	–	–	–	–	·	·
Cc1ccc(OCC(=O)N(C)CC(=O)Nc2ccc(Cl)c(C(F)(F)F)c2)c([N+](=O)[O-])n1	–	15	–	–	–	–
O=C(ONC1=NCCCCC1)c1ccc(Cl)cc1	–	25	–	–	–	–
O=C(NCCc1c[nH]c2ccccc12)C(=O)NCC1OCCCN1S(=O)(=O)c1ccccc1 (stereo not given)	–	48.5	–	–	–	46.5
SMILES	HTR5A inv ag	HTR5A ag ctr	MOR-DOR ag-1	MOR-DOR inv ag	MOR-DOR ag-2	HTR5A ag conf
O=C(Nc1ccc2c(c1)OCO2)C1COc2ccccc2O1 (stereo not given)	–	–	–	–	·	·
COC(=O)[C@@H](Cc1c[nH]c2ccccc12)NC(=O)C1CCCN(S(=O)(=O)c2ccc(C)cc2)C1 (stereo not given in full)	–	–	–	–	·	·
O=C(CNC(=O)C(c1ccccc1)c1ccccc1)N/N=C\c1ccc(C(=O)O)cc1	–	–	–	–	·	·
COc1ccc(OC)c(NC(=O)COC(=O)c2cc3c(s2)CCC3)c1	–	15	–	–	–	–
COc1ccc(CCNC(=O)COc2ccc(N(C)S(=O)(=O)c3ccc(C)cc3)cc2)cc1	–	16	–	–	–	–
Cc1cccc(NC(=S)N(Cc2ccc(Br)cc2)Cc2ccc(C(=O)O)cc2)c1	–	–	–	–	·	·
CCCOC(=O)C(=O)NNc1ccccc1	–	–	–	–	·	·
